Some test systems named below: SR leukemia; RPMI-8226 leukemia; OVCAR-8 ovarian; OVCAR-5 ovarian; OVCAR-4 ovarian; SK-OV-3 ovarian; IGROV1 ovarian; OVCAR-3 ovarian; HS 578T breast; NCI/ADR-RES ovarian; T-47D breast; BT-549 breast; MDA-MB-435 melanoma; SW-620 colon; MCF7 breast; HCT-116 colon; HCC-2998 colon; KM12 colon; MOLT-4 leukemia.
Holding throughout (test): NCI-60 one-dose screen, 48 h (100 = growth as untreated, 0 = no growth, -100 = all killed)
What all share (details): 10 µM unless noted

Compounds without any hit were thinned out: in the full panel of roughly 83,000, 20% have a hit.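 96-well plates, one dose, 48 hours. Percent growth reported; active if below 10.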 Values without a mark were called inactive. Active and inactive are the calls of the source.

As for `N#CC1C(C#N)C2CCC1C1C2N1c1ccccc1` (stereo not drawn), the growth in the assay with SR leukemia is 91.5%; in the assay with RPMI-8226 leukemia, 95.8%; in the assay on OVCAR-8 ovarian it was 114%; in the assay on OVCAR-5 ovarian it was 92.4%; in the assay on OVCAR-4 ovarian, 106%; in the assay with SK-OV-3 ovarian it was 100%. Also, the growth with IGROV1 ovarian was 85.1%; with OVCAR-3 ovarian it was 107%; in the assay with HS 578T breast, 112%; in the assay on NCI/ADR-RES ovarian, 111%; in the assay with T-47D breast, 108%; with BT-549 breast it was 98.1%. Further, the growth is 107% with MDA-MB-435 melanoma; 100% in the assay with SW-620 colon; 101% in the assay on MCF7 breast; 95.1% with HCT-116 colon; 102% in the assay on HCC-2998 colon; 102% in the assay with KM12 colon.

Take `CCOC(=O)c1c(C)n(Cc2ccccc2)c2cc(CN(C)C)c(O)cc12`: the growth with MOLT-4 leukemia was 52.7%; in the assay on OVCAR-8 ovarian it was 80.7%; with OVCAR-5 ovarian it was 69.3%; with OVCAR-4 ovarian it was 68.1%; with SK-OV-3 ovarian, 70.4%; with HS 578T breast it was 61.1%. The growth in the assay with NCI/ADR-RES ovarian was 63.5%; in the assay on T-47D breast, 61.1%; in the assay on BT-549 breast it was 64.7%; with MDA-MB-435 melanoma, 80.3%; in the assay with SW-620 colon, 63%; in the assay with MCF7 breast, 55.3%. Besides, the growth was 51.7% in the assay on HCT-116 colon, 55.4% in the assay with HCC-2998 colon and 76.5% in the assay on KM12 colon.

In the case of `[Cl][Hg][c]1cc[c]([Hg][Cl])o1`, the growth in the assay with SR leukemia is 6.25% (active); in the assay with RPMI-8226 leukemia, 1.23% (active); in the assay on OVCAR-8 ovarian it was 65.1%; in the assay on OVCAR-5 ovarian it was 122%; in the assay on OVCAR-4 ovarian, 79.6%; in the assay with SK-OV-3 ovarian, 94.9%. The growth in the assay on IGROV1 ovarian is 15.9%; with OVCAR-3 ovarian, -1.69% (active); in the assay with HS 578T breast it was 55.4%; with NCI/ADR-RES ovarian, 69.3%; with T-47D breast, -7.76% (active); in the assay with BT-549 breast it was 14%. The growth was 55.1% in the assay on MDA-MB-435 melanoma; 12.3% in the assay with SW-620 colon; -18.6% (active) in the assay on MCF7 breast; 30.7% in the assay on HCT-116 colon; 106% with HCC-2998 colon; 76% in the assay with KM12 colon.

`O=C(O)c1ccc([S-])cc1.[Au+].c1ccc(CN2[CH-]N(Cc3ccccc3)C(c3ccccc3)=C2c2ccccc2)cc1`: the growth in the assay on MOLT-4 leukemia was -1.59% (active); in the assay on OVCAR-8 ovarian, 1.87% (active); in the assay on OVCAR-5 ovarian it was -14.2% (active); in the assay with SK-OV-3 ovarian it was -5% (active); in the assay on IGROV1 ovarian, -58.6% (active); in the assay on OVCAR-3 ovarian it was -95.2% (active). Besides, the growth was 23.2% in the assay on HS 578T breast; 3.13% (active) in the assay on NCI/ADR-RES ovarian; -66.5% (active) with T-47D breast; -21.2% (active) in the assay on BT-549 breast; -9.04% (active) with MDA-MB-435 melanoma; -50.2% (active) in the assay on SW-620 colon. In addition, the growth with MCF7 breast was -86.1% (active); in the assay on HCT-116 colon, -84.7% (active); with HCC-2998 colon, -72.7% (active); with KM12 colon, -26.1% (active).

As to `CN1C(=O)C(=Cc2cn(Cc3ccccc3)c3ccccc23)C(=O)N(C)C1=O`, the growth with MOLT-4 leukemia was 96.8%; with OVCAR-8 ovarian, 90.5%; in the assay with OVCAR-5 ovarian it was -6.96% (active); in the assay on OVCAR-4 ovarian, 49.8%; with SK-OV-3 ovarian it was 51.8%; in the assay on OVCAR-3 ovarian, 71.2%. In addition, the growth in the assay on HS 578T breast was 86.8%; in the assay with NCI/ADR-RES ovarian, 89%; in the assay with T-47D breast it was 42.8%; in the assay with BT-549 breast, 88.9%; in the assay with MDA-MB-435 melanoma, 102%; in the assay with SW-620 colon it was 79.7%. Also, the growth is 64% in the assay with MCF7 breast, 71% in the assay on HCT-116 colon, 81.8% in the assay on HCC-2998 colon and 102% in the assay on KM12 colon.

Regarding `CCCCCCCCCCCCCCCCCCOc1ccccc1COP(=O)(O)OOCC[N+](C)(C)C`, the growth in the assay with MOLT-4 leukemia is -36.1% (active); in the assay with OVCAR-8 ovarian, -30.5% (active); with OVCAR-5 ovarian it was 40.5%; in the assay with OVCAR-4 ovarian, 34.6%; in the assay on SK-OV-3 ovarian it was 36.2%; in the assay on IGROV1 ovarian, -74.1% (active). The growth is 15.6% in the assay on HS 578T breast; 88.5% in the assay on NCI/ADR-RES ovarian; 16.8% in the assay with T-47D breast; 25.5% in the assay on BT-549 breast; 7.62% (active) in the assay on MDA-MB-435 melanoma; 6.94% (active) in the assay on SW-620 colon. Moreover, the growth in the assay with MCF7 breast is 16.2%; with HCT-116 colon, 1.15% (active); in the assay with HCC-2998 colon, -8.6% (active); in the assay on KM12 colon, 0.411% (active).

As for `COC(=O)CC[C@H](Cc1ccccc1)NC(=O)c1csc([C@@H](C[C@H](C(C)C)N(C)C(=O)[C@@H](NC(=O)[C@H]2CCCCN2C)C(C)C)OC(C)=O)n1`, the growth in the assay on MOLT-4 leukemia was 9.45% (active); with OVCAR-8 ovarian, 28.1%; with OVCAR-5 ovarian, 76.2%; in the assay on SK-OV-3 ovarian, 35.4%; in the assay with IGROV1 ovarian, 15.3%; with OVCAR-3 ovarian, -3.19% (active). For the same molecule, the growth in the assay with HS 578T breast was 38.2%; in the assay with NCI/ADR-RES ovarian, 30.4%; with T-47D breast it was 77.8%; in the assay with BT-549 breast it was -22.4% (active); with MDA-MB-435 melanoma, 1.58% (active); with MCF7 breast it was 17.1%. Further, the growth in the assay with HCT-116 colon is 20.8%; with HCC-2998 colon, 42.4%; with KM12 colon it was 24.8%.

As to `Cc1ccc(S(=O)(=O)F)cc1C(=O)O`, the growth in the assay with SR leukemia is 103%; with RPMI-8226 leukemia, 100%; in the assay with OVCAR-8 ovarian, 116%; in the assay on OVCAR-5 ovarian, 102%; in the assay with OVCAR-4 ovarian, 110%; in the assay with SK-OV-3 ovarian it was 88.3%. Further, the growth in the assay on IGROV1 ovarian is 102%; in the assay with OVCAR-3 ovarian, 109%; in the assay with HS 578T breast it was 112%; in the assay on NCI/ADR-RES ovarian, 105%; in the assay on T-47D breast, 91.6%; in the assay with BT-549 breast, 111%. In addition, the growth with MDA-MB-435 melanoma is 86.9%; in the assay on SW-620 colon, 109%; in the assay with MCF7 breast, 111%; in the assay on HCC-2998 colon it was 108%.

Consider `C[C@]12CCc3nc(Nc4ccccc4F)sc3C1=CC[C@@H]1[C@@H]2CC[C@]2(C)C(=O)CC[C@@H]12`, for which the growth was 11.4% in the assay on SR leukemia; 15% with RPMI-8226 leukemia; 70.8% in the assay with OVCAR-8 ovarian; 76.5% with OVCAR-5 ovarian; 73.9% with OVCAR-4 ovarian; 72.6% in the assay with SK-OV-3 ovarian. In addition, the growth with IGROV1 ovarian is 61.8%; with OVCAR-3 ovarian, 29.2%; with HS 578T breast, 67.8%; in the assay with NCI/ADR-RES ovarian, 73.9%; with T-47D breast, 37.5%; in the assay with BT-549 breast, 66.2%. Besides, the growth with MDA-MB-435 melanoma is 52.5%; with SW-620 colon, -12.6% (active); in the assay on MCF7 breast it was 12.5%; in the assay on HCT-116 colon, -22.4% (active); in the assay with HCC-2998 colon, 80.1%; with KM12 colon, 42.5%.

For the origin of these results see PubChem BioAssay (NCI).
